# Screens (PubChem BioAssay)
# BoNT F protease – blocks Botulinum neurotoxin F light chain protease | 360,000 compounds, 0.22% hits | Multiplex microsphere protease cleavage assay, flow cytometry | inhibition, % at 10 µM | AID 588497; in the data active means inhibition above about 35%, passing the limit was not always enough; inconclusive means no clear call, values can overlap the other calls; further: plate controls were buffer without enzyme for full effect and enzyme alone for no effect
# PfHsp40 yeast – restores yeast growth despite PfHsp40 toxicity | S. cerevisiae expressing PfHsp40, growth rescue, ATP luminescence | growth rescue, % at 12.5 µM | 340,000 compounds, 0.68% hits | AID 504582; in the data active means growth rescue above about 28%, passing the limit was not always enough; inconclusive means no clear call, values can overlap the other calls;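 further: yeast W303a lacking pdr1 and pdr3 grown in galactose medium; growth measured after three days at 30 °C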
# MazEF act – activators of E. coli MazEF toxin-antitoxin RNase; P0AE70; FAM/BHQ RNA-DNA oligo cleavage fluorescence, 5 h; activation, % at 20 µM; 350,000 compounds, 0.32% hits; AID 504720; in the data active means activation above about 50%
# Target sequence (P0AE70 whole entry, looked up): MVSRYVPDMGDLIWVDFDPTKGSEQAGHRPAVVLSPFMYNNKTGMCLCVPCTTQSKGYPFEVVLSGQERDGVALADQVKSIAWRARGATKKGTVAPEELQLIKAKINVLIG
# BoNT-A LC inh2 – BoNT A light chain protease inhibition. multiplex microsphere protease substrate cleavage, flow cytometry. inhibition, % at 10 µM. 360,000 compounds, 0.17% hits; further: plate controls were buffer without enzyme for full effect and enzyme alone for no effect
# Anthrax LF inh2 – inhibitors of Bacillus anthracis lethal factor protease | multiplex microsphere protease cleavage assay, LF | P15917 | inhibition, % at 10 µM | 360,000 compounds, 0.12% hits | AID 588501; further: plate controls were buffer without enzyme for full effect and enzyme alone for no effect
# Bead autofluor – counter-screen for toxin protease inhibitors: compound fluorescence. compound autofluorescence counterscreen, microsphere flow cytometry; hits give high values. fluorescence intensity (test concentration not listed). 360,000 compounds, 3.1% hits. AID 624483; in the data active means fluorescence intensity above about 16000; inconclusive means no clear call, values can overlap the other calls
# Numbers without * were called inactive; ? = inconclusive; · = no result given. In the library only some 4.3% were active in any assay of this set; here they are far more common. Unless noted, no stated cut-off is given here; in the data, active means inhibition above about 30%; inconclusive means no clear call, values can overlap the other calls; inactive means below that.
SMILES,BoNT F protease,PfHsp40 yeast,MazEF act,BoNT-A LC inh2,Anthrax LF inh2,Bead autofluor
Cc1ccc(CSc2ncnc3c2cnn3Cc2ccccc2)cc1,-12.0,0.0,-6.6,-1.1,-1.0,11225
CCn1c(C)nc2cc(C(=O)NNS(=O)(=O)c3c(C)c(C)cc(C)c3C)ccc21,2.2,-0.6,23.5,-0.1,-0.6,24040*
CC(=O)c1nccs1,-2.8,0.9,4.5,-0.4,1.2,5059
O=C(NC1CCCC1)C(c1ccccn1)N(C(=O)c1csnn1)C1CCCCC1 (stereo unspecified),-8.6,4.3,3.7,0.2,-2.8,3284
CCN(C(=O)CSc1nncn1-c1ccccc1)C1CCS(=O)(=O)C1 (stereo unspecified),-8.4,-1.5,7.6,-1.8,2.1,?
O=C1NC(=O)/C(=C/c2ccc(-c3cccc([N+](=O)[O-])c3)o2)S1,·,-1.0,9.2,·,·,·
O=C1CCCC/C1=C/Nc1ccc2c(c1)OCO2,-1.8,1.1,2.4,1.1,-0.3,16302*
O=C(c1cccc(S(=O)(=O)N2CCOCC2)c1)N1CCN(c2ccccc2)CC1,4.1,-0.3,1.9,-0.8,-0.8,4012
Cc1cccc(/C=N/NC(=O)c2ccccc2OCc2cccc(Br)c2)n1,-13.3,5.5,-1.2,-3.5,-8.2,3562
Cc1ccc(-n2c(CCC(=O)O)ccc2-c2cccs2)cc1,-2.2,-1.4,-26.4,-1.5,3.6,23564*
COc1ccc(C2=NN(C(=O)COC(=O)c3ccc(NC(=O)CC#N)cc3)C(c3ccco3)C2)cc1 (stereo unspecified),-4.9,4.4,-102.4,10.2,-8.6,9345
C=CCSc1ncccc1C(=O)NCCc1ccccc1,-10.3,-1.4,-2.7,-2.1,-7.5,3101
CC1(C)NC(=O)N(CC(O)COc2ccc(-c3ccc(C#N)cc3)cc2)C1=O (stereo unspecified),5.9,0.6,1.1,?,-8.8,19940*
COc1ccc2cc3c(N)c(C(=O)NCc4ccco4)sc3nc2c1,-10.3,8.9,67.4*,4.8,1.7,4228
COc1ccc(NC(=O)CN2CCN(CC(=O)Nc3ccccc3Cl)CC2)c(OC)c1,1.0,-1.6,-2.1,3.5,-1.1,22552*
CCOC(=O)/C=c1/s/c(=C/c2ccc3cc(OC)ccc3c2)c(=O)n1CC(=O)NCC1CCCO1 (stereo unspecified),23.9,-0.8,80.0*,2.5,-0.1,4298
Clc1ccccc1Cn1nnc2c(N3CCCC3)ncnc21,-1.5,0.0,-0.4,-1.1,-2.3,23668*
O=C(O)C1Nc2ccc(Br)cc2C2C=CCC12 (stereo unspecified),·,3.4,6.0,·,·,·
COc1ccc(NC(=O)CCc2ccccc2)cc1NC(=O)c1ccco1,-4.5,2.4,-7.0,-0.9,-3.3,19700*
CCOc1cccc(-c2cc(C(=O)N3N=C(C)CC3(O)C(F)F)c3ccccc3n2)c1 (stereo unspecified),-0.9,0.0,5.6,0.2,5.5,4253
COC(=O)C1=CN(c2ccc(OC)cc2)C=C(C(=O)OC)C1c1ccc(C)c([N+](=O)[O-])c1,-3.2,0.4,1.9,0.6,-0.3,1987
Cc1ccc(-c2ccccc2NC(=O)CS(=O)CC(=O)Nc2ccc(C)c(Cl)c2)o1 (stereo unspecified),7.3,-0.5,385.2*,2.6,0.1,5567
O=C(Nc1ccn(Cc2ccc(Cl)cc2)n1)c1ccc2c(c1)OCO2,-3.1,0.3,4.3,-3.0,-1.7,24410*
O=C(O)c1cccc(Nc2nc(N3CCOCC3)nc(N3CCOCC3)n2)c1,-9.1,-0.4,-0.7,-6.0,0.4,22856*
CC1/C(=N/O)CC(c2ccccc2)NC1c1ccccc1 (stereo unspecified),-20.8,-0.8,3.5,-1.3,-0.6,7821
SMILES,BoNT F protease,PfHsp40 yeast,MazEF act,BoNT-A LC inh2,Anthrax LF inh2,Bead autofluor
COC(=O)c1c(C)[nH]c(C(=O)CN(C)CC(=O)Nc2cccc(F)c2)c1C,0.1,0.5,-7.8,-1.3,0.0,?
Cc1nn(C)c(Oc2cccc(C(F)(F)F)c2)c1C=O,2.7,-0.1,0.7,1.3,-3.7,4095
CCOC(=O)C1=NN(c2ccccc2C)C2=NC(C)=C(C(=O)OC)C(c3cccs3)N12 (stereo unspecified),5.5,-0.5,2.5,6.6,-10.3,17523*
COCCCn1c(=N)c(C(=O)NCc2ccc3c(c2)OCO3)cc2c(=O)n3ccccc3nc21,-1.4,-1.0,10.3,1.1,0.2,22332*
COc1ccc(NC(=O)CN2CCN(CC(=O)Nc3ccc(F)cc3F)CC2)cc1,-26.5,43.9*,3.1,-4.4,1.5,3826
CCNc1nc(N2CCCCC2)nc(-n2nnc(C(=O)OCC)c2C)n1,-3.5,3.3,0.3,?,-3.6,23587*
Cc1ccccc1CN(c1ccc(C(=O)NCc2cccnc2)cc1)S(C)(=O)=O,1.0,-2.2,6.1,-0.1,-2.1,4261
COc1cc(Cl)ccc1OCc1cc(C(=O)NC(C)Cc2cccnc2)no1 (stereo unspecified),·,-0.7,3.4,·,·,·
CN(c1ccccc1C(=O)N1CCN(c2ccccc2F)CC1)S(=O)(=O)c1ccccc1,-1.5,4.9,-0.7,-0.6,4.5,6078
O=C1OCC(CO)(CO)N=C1NNc1ccc(Cl)c(Cl)c1,-7.8,305.5*,7.5,-0.1,-1.4,12666
CCC/C(=N\NC(=O)c1ccco1)c1ccc(Cl)s1,-6.7,0.1,2.4,-4.1,2.2,7115
O=C(Nc1nc2ccccc2[nH]1)C12CC3CC(CC(C3)C1)C2,-19.7,-0.2,15.5,0.2,1.0,2333
Cc1ccccc1NC(=O)c1cnc2ccccn2c1=O,-3.3,0.9,-4.7,-0.5,-3.4,11224
COc1ccc(/C=N/Nc2nc3ccccc3[nH]2)cc1OC,-9.3,75.1*,7.7,0.0,-1.8,2407
Clc1ccccc1-c1nnc2sc(-c3ccccn3)nn12,1.6,0.5,-5.7,?,-2.3,21229*
COc1ccccc1C(=O)NCCn1cc(SCC(=O)Nc2cc(C)on2)c2ccccc21,-2.0,0.3,3.2,?,-3.7,16999*
Cc1nnc(N/N=C/c2cccc(OCc3ccc(Cl)c(Cl)c3)c2)n1N,-16.3,38.1*,22.5,-0.6,-2.8,7867
Cc1csc2ncnc(N3CCN(C(=O)Nc4ccc(OC(F)(F)F)cc4)CC3)c12,6.0,-0.4,-0.4,0.2,-2.4,4222
O=C(Nc1cnccn1)c1ccc(Cl)cc1,-6.9,0.8,-1.8,-1.6,6.7,3838
CCOC(=O)CNc1c(-c2ccc(O)cc2)nc2ccccn12,0.9,1.6,-3.3,1.1,-2.5,23116*
O=C(CN1CCc2ccccc2C1)N1CCN(S(=O)(=O)c2ccccc2)CC1,-1.8,1.5,2.5,0.8,-12.2,?
CCCNC1=C(N(C(C)=O)c2cccc(F)c2)C(=O)c2ccccc2C1=O,-4.3,49.0*,-1.6,0.2,-6.3,2006
CN(CC(=O)N1CCCC1)S(=O)(=O)c1cc(Cl)ccc1Cl,-6.4,-1.7,-5.7,?,-0.3,22425*
Cc1c(NS(=O)(=O)N2CCCC2)c(=O)n(-c2ccccc2)n1C,3.6,-0.3,-9.4,1.3,-1.8,22285*
CN(C)CCCn1c2c3ccccc3ccc2c2oc(=O)c3ccccc3c21,-5.9,4.7,847.1*,2.4,0.6,4270
Cc1cc(NC(=O)CSc2nc3ccccc3s2)no1,-0.6,5.4,-1.0,0.1,4.6,2904
